Experimental data from PubChem BioAssay (NCI).
About 79,000 compounds went through this panel and 15% of them were active in at least one assay; those are over-represented in the sample as a whole. Calls of active or inactive are those of the source. Rule as the data show it: active = growth inhibition above about 70%; inactive = the rest.

What was measured:
[1] = NCI Yeast Anticancer Drug Screen. Data for the rad50 strain (AID 155);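 also: 0% = growth of vehicle-only cultures of the same strain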; conditions: S. cerevisiae rad50 strain growth inhibition, hits give high values
Method in brief: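 Cells are treated with compound, grown, and their growth is then scored against vehicle-only cultures of the same repair-deficient yeast strain.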

[2] = NCI Yeast Anticancer Drug Screen. Data for the mec2-1 strain (AID 157); conditions: S. cerevisiae mec2-1 strain, hits give high values
Method in brief: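 mec2-1 yeast strain, carrying an alteration in DNA damage repair or cell cycle control, was exposed to compounds; growth inhibition was measured relative to vehicle-treated controls.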

[3] = NCI Yeast Anticancer Drug Screen. Data for the sgs1 mgt1 strain (AID 161);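 also: 0% = growth of cultures given vehicle only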; conditions: S. cerevisiae sgs1 mgt1 strain, hits give high values
Method in brief: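 Yeast cells carrying a defined DNA-repair defect were exposed to test compounds. Growth inhibition was measured relative to vehicle-treated controls.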

[4] = NCI Yeast Anticancer Drug Screen. Data for the cln2 rad14 strain (AID 165);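 also: 0% = growth equal to vehicle treated cultures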; conditions: S. cerevisiae cln2 rad14 strain, hits give high values
Method in brief: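 Yeast carrying cln2 and rad14 alterations (cell cycle control and DNA damage repair) were exposed to compounds. Growth inhibition was measured against vehicle-treated controls.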

[5] = NCI Yeast Anticancer Drug Screen. Data for the bub3 strain (AID 167); conditions: S. cerevisiae bub3 mutant strain, hits give high values
Method in brief: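 Part of a panel of yeast mutants defective in DNA damage repair or cell cycle regulation. Each strain is grown with compound, and inhibition is calculated relative to solvent-treated cultures.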

[6] = NCI Yeast Anticancer Drug Screen. Data for the mlh1 rad18 strain (AID 175); conditions: S. cerevisiae mlh1 rad18 strain growth inhibition, hits give high values
Method in brief: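 Growth inhibition of the yeast strain was measured after compound exposure and expressed relative to vehicle-treated controls. The strain carries defined defects in DNA damage repair.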

[7] = at 5.0 µM (retest, dose inferred, filed as 0.5)
[8] = at 50.0 µM (retest, dose inferred, filed as 5.0)

Measured: growth inhibition

CC(C)(C)c1cc(C2c3cc4c(cc3OC(O)(CO)C2C(=O)O)OCO4)cc(C(C)(C)C)c1O (stereo not given) (tested in a mixture with another compound)
active: [4]; at 50.0 µM 72.1% | [6]; [8] 73%
inactive: [1]; [7] -23% | [1]; [8] 39% | [1]; at 50.0 µM 49.9% | [2]; [7] -6% | [2]; [8] 61% | [2]; at 50.0 µM 50.1% | [3]; [7] -20% | [3]; [8] 50% | [3]; at 50.0 µM 37% | [4]; [7] 5% | [4]; [8] 68% | [5]; [7] -10% | [5]; [8] 63% | [5]; at 50.0 µM 55% | [6]; [7] 11% | [6]; at 50.0 µM 52.6%

COC(=O)c1c2oc3c(C(=O)OC)cccc3nc-2cc(N)c1=O
inactive: [1]; [7] 0% | [1]; [8] 19% | [1]; at 50.0 µM 30.2% | [2]; [7] 22% | [2]; [8] 56% | [2]; at 50.0 µM 25.7% | [3]; [7] 6% | [3]; [8] 22% | [3]; at 50.0 µM 8.8% | [4]; [7] -5% | [4]; [8] -2% | [4]; at 50.0 µM -46.5% | [5]; [7] 49% | [5]; [8] 59% | [5]; at 50.0 µM 66.5% | [6]; [7] 3% | [6]; [8] 44% | [6]; at 50.0 µM 22.5%

COc1cc(C2c3cc4c(cc3OC3(O)C=C(C)OC(=O)C23)OCO4)cc(OC)c1OC (stereo not given)
active: [5]; at 50.0 µM 92.3%
inactive: [1]; [7] 5% | [1]; [8] -5% | [1]; at 50.0 µM 12.1% | [2]; [7] 4% | [2]; [8] -4% | [2]; at 50.0 µM 30% | [3]; [7] 0% | [3]; [8] -22% | [3]; at 50.0 µM 13.4% | [4]; [7] 0% | [4]; [8] 5% | [4]; at 50.0 µM 9.5% | [5]; [7] -1% | [5]; [8] -3% | [6]; [7] 1% | [6]; [8] -10% | [6]; at 50.0 µM 29.9%

COC(=O)C1(Cc2ccc3c(c2)CCC3)Cc2ccccc2C1O (stereo not given)
inactive: [1]; [7] -3% | [2]; [7] -40% | [3]; [7] -44% | [4]; [7] 1% | [5]; [7] -14% | [6]; [7] -21%
active: [1]; [8] 99% | [1]; at 50.0 µM 76.5% | [2]; [8] 99% | [2]; at 50.0 µM 84.1% | [3]; [8] 99% | [3]; at 50.0 µM 86.2% | [4]; [8] 99% | [4]; at 50.0 µM 89.8% | [5]; [8] 99% | [5]; at 50.0 µM 89.6% | [6]; [8] 99% | [6]; at 50.0 µM 91%

CCOC(=O)c1cc(C)ccc1-c1ccc(C)cc1C(=O)OCC
active: [3]; at 50.0 µM 77% | [5]; at 50.0 µM 86.8% | [6]; at 50.0 µM 75.5%
inactive: [1]; [7] 1% | [1]; [8] 29% | [1]; at 50.0 µM 57.6% | [2]; [7] -10% | [2]; [8] 8% | [2]; at 50.0 µM 67.8% | [3]; [7] 1% | [3]; [8] 68% | [4]; [7] -1% | [4]; [8] 17% | [4]; at 50.0 µM 3.55% | [5]; [7] 6% | [5]; [8] 46% | [6]; [7] 2% | [6]; [8] 28%

CCCCCC(CN(C)C)C(=O)/C=C/c1ccc(Cl)cc1 (stereo not given)
active: [1]; [8] 99% | [1]; at 50.0 µM 99.2% | [2]; [8] 100% | [2]; at 50.0 µM 99.3% | [3]; [8] 99% | [3]; at 50.0 µM 99.3% | [4]; [8] 99% | [4]; at 50.0 µM 99.2% | [5]; [8] 98% | [5]; at 50.0 µM 99.3% | [6]; [8] 99% | [6]; at 50.0 µM 99.2%
inactive: [1]; [7] 21% | [2]; [7] -1% | [3]; [7] 6% | [4]; [7] -1% | [5]; [7] 5% | [6]; [7] 33%

Cc1cc2nc(CC(=O)c3ccc4ccccc4c3)c(=O)[nH]c2cc1C
inactive: [1]; [7] -43% | [1]; [8] -24% | [2]; [7] -3% | [2]; [8] 9% | [3]; [7] -5% | [3]; [8] -21% | [4]; [7] -17% | [4]; [8] -33% | [5]; [7] 13% | [5]; [8] -19% | [6]; [7] -16% | [6]; [8] -28%
active: [1]; at 50.0 µM 94.7% | [2]; at 50.0 µM 81.4% | [3]; at 50.0 µM 88.3% | [4]; at 50.0 µM 80.9% | [5]; at 50.0 µM 89% | [6]; at 50.0 µM 96.7%

O=[N+]([O-])c1cnc(Sc2cncc[n+]2[O-])s1
active: [1]; [7] 99% | [1]; [8] 99% | [1]; at 50.0 µM 99.5% | [2]; [7] 100% | [2]; [8] 100% | [2]; at 50.0 µM 99.4% | [3]; [7] 99% | [3]; [8] 100% | [3]; at 50.0 µM 99.3% | [4]; [7] 98% | [4]; [8] 99% | [4]; at 50.0 µM 99.3% | [5]; [7] 99% | [5]; [8] 99% | [5]; at 50.0 µM 99.5% | [6]; [7] 99% | [6]; [8] 99% | [6]; at 50.0 µM 99.5%

CN(C)C(=S)SSSSC(=S)N(C)C
inactive: [4]; [7] 65%
active: [1]; [7] 96% | [1]; [8] 99% | [1]; at 50.0 µM 96.9% | [2]; [7] 98% | [2]; [8] 99% | [2]; at 50.0 µM 96.7% | [3]; [7] 98% | [3]; [8] 99% | [3]; at 50.0 µM 98.3% | [4]; [8] 99% | [4]; at 50.0 µM 93.3% | [5]; [7] 96% | [5]; [8] 99% | [5]; at 50.0 µM 96.8% | [6]; [7] 97% | [6]; [8] 99% | [6]; at 50.0 µM 97%

OCC(O)C(O)C(O)C(O)c1cnn(-c2ccccc2)n1 (stereo not given)
inactive: [1]; [7] 3% | [1]; [8] -4% | [1]; at 50.0 µM 10.8% | [2]; [7] -8% | [2]; [8] -24% | [2]; at 50.0 µM 3.45% | [3]; [7] 3% | [3]; [8] -5% | [3]; at 50.0 µM 15.2% | [4]; [7] -4% | [4]; [8] -2% | [4]; at 50.0 µM 14.2% | [5]; [7] -3% | [5]; [8] 2% | [5]; at 50.0 µM -1.3% | [6]; [7] -7% | [6]; [8] -2% | [6]; at 50.0 µM 18.9%
